Experimental data as given in PubChem BioAssay (EPA / NIEHS).
Inconclusive results are not listed. The source made the active and inactive calls. How the source made its calls, unless noted: active means hit-call score of the fitted dose curve at least 0.9, where 1 is the maximum; inconclusive means response in the unintended direction; inactive means score below 0.9.

What was measured:
[1] = TOX21_p53_BLA_p2_viability: Viability Assessment in the Tox21 HCT-116 p53 Agonism Beta-lactamase Assay, Phase 2 (AID 2283591);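 further: compound exposure lasted 16 h at 37 °C; actives lower the ATP signal meaning cytotoxicity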
How it was run: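 HCT-116 p53-bla cells (4000/well) rested 5 h at 37C, then received compounds in DMSO (217-fold dilution) for 16 h at 37C, 5% CO2. After the CCF4 read, CellTiter-Glo was added; ATP luminescence was read after 30 min at room temperature.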

[2] = target: Cellular tumor antigen p53 (Homo sapiens) (UniProt P04637); experiment: TOX21_p53_BLA_p2_ratio: Tox21 HCT-116 p53 Agonism Beta-lactamase Assay, Ratio, Phase 2 (AID 2283592)
How it was run: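 Read-out is the blue/green (460/530 nm, 405 nm excitation) ratio after 2 h CCF4-AM loading, fitted as gain versus DMSO. Compounds, pinned at 217-fold dilution from DMSO stocks, stayed 16 h on HCT-116 beta-lactamase reporter cells seeded 5 h earlier.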

[3] = TOX21_p53_BLA_p3_viability: Viability Assessment in the Tox21 HCT-116 p53 Agonism Beta-lactamase Assay, Phase 3 (AID 2283593)
How it was run: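 HCT-116 cells (4000/well) rested 5 h at 37C, then got DMSO compounds by pin tool (217-fold dilution) for 16 h at 37C, 5% CO2. After the bla read, CellTiter-Glo was added and luminescence read at 30 min, room temperature.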

[4] = target: Cellular tumor antigen p53 (Homo sapiens) (UniProt P04637); experiment: TOX21_p53_BLA_p3_ratio: Tox21 HCT-116 p53 Agonism Beta-lactamase Assay, Ratio, Phase 3 (AID 2283596)
How it was run: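 Cells were seeded at 4000/well, rested 5 h at 37C, then dosed with DMSO compound solutions (217-fold dilution) for 16 h. CCF4-AM substrate was loaded for 2 h at room temperature, and the 460/530 nm emission ratio was fitted for gain of signal versus DMSO.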

[5] = target: Cellular tumor antigen p53 (Homo sapiens) (UniProt P04637); experiment: TOX21_p53_BLA_p5_ratio: Tox21 HCT-116 p53 Agonism Beta-lactamase Assay, Ratio, Phase 5 (AID 2283599)
How it was run: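 HCT-116 cells carrying a p53-inducible beta-lactamase reporter were seeded at 4000 cells/well and dosed after 5 h with compound in DMSO (217-fold dilution). After 16 h at 37C, CCF4-AM substrate was added for 2 h, and the 460/530 nm emission ratio was scored as gain-of-signal versus DMSO.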

[6] = TOX21_p53_BLA_p5_viability: Viability Assessment in the Tox21 HCT-116 p53 Agonism Beta-lactamase Assay, Phase 5 (AID 2283600)
How it was run: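 Viability came from CellTiter-Glo ATP luminescence, read after 30 min at room temperature. Before this, HCT-116 p53-bla cells (4000/well) had 16 hours of compound exposure at 37C, with DMSO stocks diluted 217-fold on transfer.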

[7] = target: Cellular tumor antigen p53 (Homo sapiens) (UniProt P04637); experiment: TOX21_p53_BLA_p4_ratio: Tox21 HCT-116 p53 Agonism Beta-lactamase Assay, Ratio, Phase 4 (AID 2283601)
How it was run: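 HCT116 cells carrying an inducible beta-lactamase reporter were plated at 4000 cells/well, rested 5 h, then exposed to compounds in DMSO (217-fold dilution) for 16 h at 37C. CCF4-AM substrate was loaded 2 h at room temperature; 460/530 nm emission ratio scored gain-of-signal versus DMSO.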

[8] = target: Thyroid hormone receptor alpha (Rattus norvegicus) + Thyroid hormone receptor beta (Rattus norvegicus) (UniProt P18113+P63059); experiment: TOX21_TR_LUC_GH3_Agonist_Followup: Tox21 GH3 Thyroid Hormone Receptor Agonism Luciferase Follow-Up Assay (AID 2283939)
How it was run: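 Agonist-mode confirmatory run: 15 concentrations (5 nM to 92 uM final) on GH3 rat pituitary cells, 24 h at 37C/5% CO2, T3 as positive control. Luminescence read with ONE-Glo after 30 min.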

THRA (gene 7067) = THRA (gene 7067) (UniProt P10827); experiment: TOX21_TRA_COA_Agonist_Followup_ratio: Tox21 Thyroid Hormone Receptor alpha Agonism through Coactivator Recruitment Follow-Up Assay, Ratio (AID 2283948; active means hit-call score of the fitted dose curve at least 0.9, where 1 is the maximum; inactive means score below 0.9)
How it was run: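 Cell-free TR-FRET coactivator recruitment: GST-tagged TRα LBD (2.5 nM) with 0.10% BSA was incubated with compound, then fluorescein-SRC-2 peptide (200 nM) and Tb-anti-GST antibody (2 nM) added. 520:495 nm ratio normalized to DMSO (0%) and T3 (100%).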

THRB (gene 7068) [9] = target: THRB (gene 7068) (UniProt P10828); experiment: TOX21_TRB_BLA_Agonist_Followup_ratio: Tox21 Thyroid Hormone Receptor beta Agonism Beta-lactamase (BLA) Follow-Up Assay, Ratio (AID 2283954)
How it was run: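 Agonist mode: compounds (11-point, triplicate) incubated 18 h with HEK293T cells carrying GAL4-DBD/human TRβ-LBD and UAS-β-lactamase. Blue/green (460/530 nm) FRET ratio read after 2 h CCF4-AM loading; CellTiter-Glo viability run in the same plates.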

THRB (gene 7068) [10] = target: THRB (gene 7068) (UniProt P10828); experiment: TOX21_TRB_COA_Agonist_Followup_ratio: Tox21 Thyroid Hormone Receptor beta Agonism through Coactivator Recruitment Follow-Up Assay, Ratio (AID 2283963; active means hit-call score of the fitted dose curve at least 0.9, where 1 is the maximum; inactive means score below 0.9)
How it was run: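 Cell-free TR-FRET coactivator recruitment: GST-tagged TRβ LBD (5.0 nM) with 0.10% BSA incubated with compound, then fluorescein-SRC-2 peptide (200 nM) and Tb-anti-GST antibody (2 nM) added. 520:495 nm ratio normalized to DMSO (0%) and T3 (100%).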

[11] = target: Retinoic acid receptor RXR-alpha (Homo sapiens) (UniProt P19793); experiment: TOX21_TR_RXR_BLA_Agonist_Followup_ratio: Tox21 Thyroid Hormone Receptor beta Retinoid X Receptor alpha (RXRa) Agonism Beta-lactamase (BLA) Follow-Up Assay, Ratio (AID 2283968)
How it was run: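 Cells were first allowed to attach for 5 h, after which compounds in DMSO were pinned at 11 concentrations and incubated 16 h at 37C. LiveBLAzer CCF4-AM substrate was then added for 2 h at room temperature before reading 460 and 530 nm fluorescence.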

[12] = TOX21_TR_RXR_BLA_Agonist_Followup_viability: Viability Assessment in the Tox21 Thyroid Hormone Receptor beta Retinoid X Receptor alpha (RXRa) Agonism Beta-lactamase (BLA) Follow-Up Assay (AID 2283970)
How it was run: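 Viability counter-screen run alongside the RXRa bla follow-up: HEK293T reporter cells were treated for 16h at 37C in stripped-serum medium, then ATP was quantified by luciferase-coupled CellTiter-Glo. Decreased signal relative to DMSO marked cytotoxicity.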

Measured: outcome

Chain of Cellular tumor antigen p53 (Homo sapiens) (P04637 whole entry, looked up): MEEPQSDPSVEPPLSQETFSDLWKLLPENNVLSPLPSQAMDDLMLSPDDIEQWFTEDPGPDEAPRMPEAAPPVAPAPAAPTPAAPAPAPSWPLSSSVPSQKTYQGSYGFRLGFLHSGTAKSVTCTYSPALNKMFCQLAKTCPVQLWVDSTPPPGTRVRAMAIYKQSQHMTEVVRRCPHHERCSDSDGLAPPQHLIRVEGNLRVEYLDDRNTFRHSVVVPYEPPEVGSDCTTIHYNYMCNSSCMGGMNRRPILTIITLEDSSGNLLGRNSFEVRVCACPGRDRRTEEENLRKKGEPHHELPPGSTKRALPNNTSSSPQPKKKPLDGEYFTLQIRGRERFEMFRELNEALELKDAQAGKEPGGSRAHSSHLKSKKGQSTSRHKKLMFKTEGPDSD
Chain of THRB (gene 7068) (P10828 whole entry, looked up, the tested form may be a part): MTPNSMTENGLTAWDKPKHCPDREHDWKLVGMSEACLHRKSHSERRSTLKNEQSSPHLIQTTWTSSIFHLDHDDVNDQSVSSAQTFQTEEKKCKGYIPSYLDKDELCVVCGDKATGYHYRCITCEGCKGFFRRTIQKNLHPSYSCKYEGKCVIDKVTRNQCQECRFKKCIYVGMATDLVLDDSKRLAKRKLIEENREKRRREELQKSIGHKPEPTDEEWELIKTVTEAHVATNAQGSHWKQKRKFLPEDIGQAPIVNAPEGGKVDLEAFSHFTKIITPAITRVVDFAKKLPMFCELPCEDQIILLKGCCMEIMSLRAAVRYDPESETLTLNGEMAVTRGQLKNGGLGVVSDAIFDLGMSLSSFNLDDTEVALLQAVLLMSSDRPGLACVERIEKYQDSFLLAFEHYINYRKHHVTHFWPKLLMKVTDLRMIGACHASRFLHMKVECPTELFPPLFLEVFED
Chain of THRA (gene 7067) (P10827 whole entry, looked up, the tested form may be a part): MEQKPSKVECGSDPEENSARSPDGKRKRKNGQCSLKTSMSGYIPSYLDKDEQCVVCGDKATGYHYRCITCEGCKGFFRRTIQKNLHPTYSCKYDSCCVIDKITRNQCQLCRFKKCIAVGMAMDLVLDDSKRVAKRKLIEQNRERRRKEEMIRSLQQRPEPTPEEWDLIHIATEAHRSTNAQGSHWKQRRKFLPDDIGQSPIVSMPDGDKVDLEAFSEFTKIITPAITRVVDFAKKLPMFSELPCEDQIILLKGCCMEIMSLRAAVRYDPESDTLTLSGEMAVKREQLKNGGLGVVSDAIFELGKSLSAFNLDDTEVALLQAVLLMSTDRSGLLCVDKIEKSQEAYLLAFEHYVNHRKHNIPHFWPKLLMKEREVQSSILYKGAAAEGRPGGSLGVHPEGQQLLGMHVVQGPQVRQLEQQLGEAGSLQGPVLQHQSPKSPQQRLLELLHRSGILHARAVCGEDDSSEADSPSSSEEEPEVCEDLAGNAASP
Chain of Retinoic acid receptor RXR-alpha (Homo sapiens) (P19793 whole entry, looked up): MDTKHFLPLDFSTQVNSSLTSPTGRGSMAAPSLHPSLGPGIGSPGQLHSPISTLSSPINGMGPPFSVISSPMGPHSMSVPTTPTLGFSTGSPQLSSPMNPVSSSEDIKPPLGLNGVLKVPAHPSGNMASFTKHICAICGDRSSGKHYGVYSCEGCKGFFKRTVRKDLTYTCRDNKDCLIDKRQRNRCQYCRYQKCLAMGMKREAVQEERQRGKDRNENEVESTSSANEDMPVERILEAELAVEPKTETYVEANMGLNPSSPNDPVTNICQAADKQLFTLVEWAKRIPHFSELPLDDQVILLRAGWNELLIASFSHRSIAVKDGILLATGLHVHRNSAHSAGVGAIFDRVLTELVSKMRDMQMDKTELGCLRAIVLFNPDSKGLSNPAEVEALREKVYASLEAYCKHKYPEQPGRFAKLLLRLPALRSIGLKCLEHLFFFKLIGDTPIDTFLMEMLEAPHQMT
Chain of Thyroid hormone receptor alpha (Rattus norvegicus) + Thyroid hormone receptor beta (Rattus norvegicus) (P63059 whole entry, looked up): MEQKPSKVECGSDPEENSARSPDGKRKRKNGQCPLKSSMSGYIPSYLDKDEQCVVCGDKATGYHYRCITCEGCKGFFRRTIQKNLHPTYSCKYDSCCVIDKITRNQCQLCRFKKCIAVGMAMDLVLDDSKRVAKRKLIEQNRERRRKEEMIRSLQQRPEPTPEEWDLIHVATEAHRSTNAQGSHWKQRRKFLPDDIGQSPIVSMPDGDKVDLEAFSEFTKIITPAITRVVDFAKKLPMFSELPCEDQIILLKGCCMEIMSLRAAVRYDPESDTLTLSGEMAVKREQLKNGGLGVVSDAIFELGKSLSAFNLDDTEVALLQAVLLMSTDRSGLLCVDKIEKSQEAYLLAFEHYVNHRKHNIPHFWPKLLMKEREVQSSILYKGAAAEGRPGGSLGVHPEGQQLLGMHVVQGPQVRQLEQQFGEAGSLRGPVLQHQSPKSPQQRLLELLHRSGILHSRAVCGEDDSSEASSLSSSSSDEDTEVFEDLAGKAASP
Chain of Thyroid hormone receptor alpha (Rattus norvegicus) + Thyroid hormone receptor beta (Rattus norvegicus) (P18113 whole entry, looked up): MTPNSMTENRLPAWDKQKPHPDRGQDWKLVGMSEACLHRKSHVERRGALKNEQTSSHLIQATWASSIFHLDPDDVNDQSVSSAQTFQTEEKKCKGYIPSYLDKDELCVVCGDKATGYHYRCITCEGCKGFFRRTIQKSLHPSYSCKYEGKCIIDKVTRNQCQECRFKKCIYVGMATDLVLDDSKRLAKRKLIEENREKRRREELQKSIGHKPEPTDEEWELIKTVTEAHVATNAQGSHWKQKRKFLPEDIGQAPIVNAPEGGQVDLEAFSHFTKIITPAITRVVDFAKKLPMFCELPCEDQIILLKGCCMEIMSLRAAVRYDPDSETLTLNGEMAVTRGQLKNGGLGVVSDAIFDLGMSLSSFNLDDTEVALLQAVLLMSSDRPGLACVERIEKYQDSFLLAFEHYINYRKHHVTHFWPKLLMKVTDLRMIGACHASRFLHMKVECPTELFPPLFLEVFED

COC(=O)[C@@H](N)CS
inactive: [1] | [2] | [3] | [4] | [5] | [6] | [7]

Cc1ncc([N+](=O)[O-])n1CC(C)O (stereo unspecified)
inactive: [1] | [2] | [3] | [4] | [5] | [6] | [7]

CC(C)C[C@H](NC(=O)[C@@H](COC(C)(C)C)NC(=O)[C@H](Cc1ccc(O)cc1)NC(=O)[C@H](CO)NC(=O)[C@H](Cc1c[nH]c2ccccc12)NC(=O)[C@H](Cc1cnc[nH]1)NC(=O)[C@@H]1CCC(=O)N1)C(=O)N[C@@H](CCCN=C(N)N)C(=O)N1CCC[C@H]1C(=O)NNC(N)=O
inactive: [1] | [2] | [3] | [4] | [5] | [6] | [7]

C=C1c2cccc(O)c2C(O)=C2C(=O)[C@]3(O)C(O)=C(C(N)=O)C(=O)[C@@H](N(C)C)[C@@H]3[C@@H](O)[C@H]12
inactive: [1] | [2] | [3] | [4] | [5] | [6] | [7]

CCc1ccc(S(=O)(=O)O)cc1
inactive: [1] | [2] | [3] | [4] | [5] | [6] | [7]

Cc1cc(-n2c(=O)[nH]c(=O)n(C)c2=O)ccc1Oc1ccc(S(=O)(=O)C(F)(F)F)cc1
inactive: all assays above

CC(C)(C)OC(=O)c1ccccc1C(=O)O
inactive: [1] | [2] | [3] | [4] | [5] | [6] | [7]

CCCCCCCCCCOc1cc2c(=O)c(C(=O)OCC)c[nH]c2cc1OCC
inactive: [1] | [2] | [3] | [4] | [5] | [6] | [7]

COc1cc(O)cc(O)c1
inactive: [1] | [2] | [3] | [4] | [5] | [6] | [7]

CC(C)(C)CC(=O)OCC(=O)[C@@]12OC(C)(C)O[C@@H]1C[C@H]1[C@@H]3CCC4=CC(=O)C=C[C@]4(C)[C@@]3(F)[C@@H](O)C[C@@]12C
inactive: [1] | [2] | [3] | [4] | [5] | [6] | [7]
